Records with an inconclusive call do not appear. Values without a mark were called inactive. The source made the active and inactive calls. The call rests on the fitted dose curve; in most records, active means well fitted inhibition curve with a large enough effect; inconclusive means small, poorly fitted or top-dose-only effect; inactive means no such curve, though single readings can be large or run the other way.
Potency means the concentration at half of the fitted maximal effect.

Nicotinamide N-methyltransferase (Homo sapiens), sequence (P40261 whole entry, looked up): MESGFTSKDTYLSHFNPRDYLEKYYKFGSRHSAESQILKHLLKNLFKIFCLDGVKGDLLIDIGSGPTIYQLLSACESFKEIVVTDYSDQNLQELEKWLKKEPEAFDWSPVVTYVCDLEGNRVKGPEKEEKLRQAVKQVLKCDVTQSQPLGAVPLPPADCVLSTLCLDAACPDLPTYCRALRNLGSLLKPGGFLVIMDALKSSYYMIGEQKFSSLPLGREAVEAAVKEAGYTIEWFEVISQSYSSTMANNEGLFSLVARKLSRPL

This assay deals with Nicotinamide N-methyltransferase (Homo sapiens) (UniProt P40261). Briefly: qHTS Assay for Inhibitors of N-terminal methyltransferase 1 (NTMT1): NNMT MTaseGlo counterscreen assay.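 On activity change, negative = inhibition: plate controls were DMSO without inhibitor for no effect and no-enzyme control for full effect.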 The conditions noted are these: NNMT enzyme, MTase-Glo luminescence counterscreen; series mostly up to 57.1 µM; activity change, negative = inhibition: at the top concentration. The gist of the method:
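Luminescent MTase-Glo read-out of SAH from nicotinamide methylation: 1 µM nicotinamide, 100 µM SAM, 125 nM NNMT, 30 min RT after ~15 min compound preincubation. Values normalized to no-enzyme/DMSO controls, Hill-fitted.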
For orientation: qHTS replaces the single test concentration by a dilution series.
As to `CC(CN1c2ccccc2Sc2ccccc21)N(C)C` (configuration not stated), the “activity change, negative = inhibition” value is 98.6%.
As to `Nc1ccnc2c1ncn2[C@@H]1O[C@H](CO)[C@@H](O)[C@H]1O`, the Potency was 14.1 µM (active).
Take `COc1ccc(C(=O)/C(Cc2cc(OC)c(OC)c(OC)c2)=C(\C(=O)O)c2ccc3c(c2)OCO3)cc1`: the “activity change, negative = inhibition” value is -17.5%.
On the same count and under the same terms, the value for `Oc1cc2c(cc1O)CN(C(=S)NCCc1ccc(Cl)cc1)CCC2` was -13.5%; that for `Nc1nc(F)nc2c1ncn2[C@@H]1O[C@H](CO)[C@@H](O)[C@@H]1O` was -13.1%; that for `CCN(CC)C(C)CN1c2ccccc2Sc2ccccc21` (configuration not stated) was -2.39%.
Still for that read-out and setting: the result for `CCN1C(=O)C=CC1=O` reads -5.26%; that for `Nc1nc(Nc2ccccc2)nc2c1ncn2[C@@H]1O[C@H](CO)[C@@H](O)[C@H]1O`, -12%.
Still for that read-out and setting: the value for `CN=c1nc(-c2ccccc2)n(-c2ccccc2)s1` was -11.7%.
In the case of `CN1Cc2sccc2C(c2ccc(O)c(O)c2)C1` (configuration not stated), the “activity change, negative = inhibition” value is -7.5%.
Still for that read-out and setting: the value for `[N-]=[N+]=Nc1nc2c(N)ncnc2n1C1OC(CO)C(O)C1O` (configuration not stated) was -19.6%; that for `Oc1cc(O)c2c(c1)O[C@H](c1ccc(O)c(O)c1)[C@@H](O)C2` was -8.77%.
On to `Cc1c(OCC(F)(F)F)ccnc1CS(=O)c1nc2ccccc2[nH]1` (configuration not stated), for which the “activity change, negative = inhibition” value is -12.3%.
As to `OCC1OC(n2cnc3c(NO)ncnc32)C(O)C1O` (configuration not stated), the “activity change, negative = inhibition” value is 116%.
`Oc1ccccc1O`: the “activity change, negative = inhibition” value is 17.2%.
In the case of `C=CCN1CCc2cc(O)c(O)cc2[C@H](c2ccccc2)C1`, the “activity change, negative = inhibition” value was 46.9%.
On the same count and under the same terms, the result for `C=CCN1CCc2c(cc(O)c(O)c2Br)[C@@H](c2ccccc2)C1` reads -16.5%; that for `Clc1ccc(N2CCN(Cc3c[nH]c4ncccc34)CC2)cc1`, -2.3%; that for `Nc1ncnc2c1ncn2[C@@H]1O[C@H](C(=O)N2CCN(CC(=O)Nc3cccc4c3CNC4=O)CC2)[C@@H](O)[C@H]1O`, -19.9%.
For the molecule `CSc1nc(N)c2ncn([C@@H]3O[C@H](COP(=O)(O)OP(=O)(O)OP(=O)(O)O)[C@@H](O)[C@H]3O)c2n1`, the “activity change, negative = inhibition” value was -12.5%.
On to `Cn1ncc(S(=O)(=O)Cc2ccccc2)c(Br)c1=O`, for which the “activity change, negative = inhibition” value is -13.1%.
On to `N=c1c[n+](N2CCOCC2)[n-]o1`, for which the “activity change, negative = inhibition” value is -13.7%.
With `COc1ccccc1N1CCN(CCN2C(=O)CC3(CCCC3)CC2=O)CC1`, the “activity change, negative = inhibition” value is -10.2%.
Turning to `CC1=C(\C=C/C(C)=C/C=C\C(C)=C\C(=O)O)C(C)(C)CCC1`, the “activity change, negative = inhibition” value was -8.2%.
Still for that read-out and setting: the value for `Nc1nc(Cl)nc2c1ncn2[C@@H]1O[C@H](COP(=O)(O)OP(=O)(O)OP(=O)(O)O)[C@@H](O)[C@H]1O` was 30.3%; that for `CC(C)COCC(CN(Cc1ccccc1)c1ccccc1)N1CCCC1` (configuration not stated) was -7.75%; that for `CCC(CC)n1ccc2c(C(=O)NCc3c(C)cc(C)[nH]c3=O)cc(C#N)cc21` was -10.6%.
For the molecule `Nc1ccc(CCNc2ncnc3c2ncn3C2OC(CO)C(O)C2O)cc1` (configuration not stated), the “activity change, negative = inhibition” value was -8.43%.
Regarding `CN1CCN(CCCN2c3ccccc3Sc3ccc(Cl)cc32)CC1`, the “activity change, negative = inhibition” value was -16.6%.
For `CSc1ccc(C(=O)c2[nH]c(=O)[nH]c2C)cc1`, the “activity change, negative = inhibition” value was -13.4%.
Turning to `OCC1OC(n2cnc3c(=S)nc[nH]c32)C(O)C1O` (configuration not stated), the “activity change, negative = inhibition” value was -8.37%.
`C=Cc1c(C)c2cc3[nH]c(cc4nc(cc5nc(cc1[nH]2)C(C)=C5CCC(=O)O)C(CCC(=O)O)=C4C)c(C)c3C=C`: the “activity change, negative = inhibition” value is -14.1%.
As for `O=C(/C=C/c1ccc(O)c(O)c1)OCCc1ccccc1`, the “activity change, negative = inhibition” value was 1.7%.
The same measure, in the same setting: the value for `Cc1nn(-c2ccccc2)c(C)c1/C=N/N1CCN(Cc2ccccc2)CC1` was -7.51%; that for `Nc1nc(=S)c2ncn([C@H]3O[C@@H](CO)[C@@H](O)[C@@H]3O)c2[nH]1` was -7.78% [at 28.5 µM].
On to `O=C1c2c(O)cc(O)cc2OC(c2ccc(O)c(O)c2)C1O` (configuration not stated), for which the “activity change, negative = inhibition” value is -6.75%.
As to `CCN1CCC[C@H]1CNC(=O)c1cc(S(N)(=O)=O)ccc1OC`, the “activity change, negative = inhibition” value is -5.75%.

Source of the values: PubChem BioAssay AID1347146 (National Center for Advancing Translational Sciences (NCATS), 2019).
